# A selection: hits, their analogues and other compounds. The true share with any hit is near 1.5%.
# dFosB act – activators of delta FosB homodimer, primary screen, biochemical, fluorescence polarization, TAMRA-CDK5 oligo, single point | Protein FosB (Mus musculus), P13346 | purified delta FosB; percent of positive-control signal above neutral wells | activation, % at 25 µM | hit rate 0.99% among 340,000 | AID 493131, 2011;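 active means mean activation above about 17%, with every replicate also reaching it, limit read from the data, passing the limit was not always enough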
# RAD54 branch – inhibitors of human RAD54 branch migration, primary screen, biochemical, fluorescence, single point | DNA repair and recombination protein RAD54-like (Homo sapiens), Q92698 | RAD54 Holliday junction branch migration, FAM/BHQ fluorescence | inhibition, % at 10.4 µM | hit rate 0.14% among 360,000 | AID 602329, 2012;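 active means mean normalized replicate activity at least 40 and at least half of replicates scoring 40 or more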;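 further: 0% = median of neutral control wells and 100% = median of positive control wells; inhibitors cause a drop in the FAM fluorescence signal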
# Target sequence (Q92698 whole entry, looked up): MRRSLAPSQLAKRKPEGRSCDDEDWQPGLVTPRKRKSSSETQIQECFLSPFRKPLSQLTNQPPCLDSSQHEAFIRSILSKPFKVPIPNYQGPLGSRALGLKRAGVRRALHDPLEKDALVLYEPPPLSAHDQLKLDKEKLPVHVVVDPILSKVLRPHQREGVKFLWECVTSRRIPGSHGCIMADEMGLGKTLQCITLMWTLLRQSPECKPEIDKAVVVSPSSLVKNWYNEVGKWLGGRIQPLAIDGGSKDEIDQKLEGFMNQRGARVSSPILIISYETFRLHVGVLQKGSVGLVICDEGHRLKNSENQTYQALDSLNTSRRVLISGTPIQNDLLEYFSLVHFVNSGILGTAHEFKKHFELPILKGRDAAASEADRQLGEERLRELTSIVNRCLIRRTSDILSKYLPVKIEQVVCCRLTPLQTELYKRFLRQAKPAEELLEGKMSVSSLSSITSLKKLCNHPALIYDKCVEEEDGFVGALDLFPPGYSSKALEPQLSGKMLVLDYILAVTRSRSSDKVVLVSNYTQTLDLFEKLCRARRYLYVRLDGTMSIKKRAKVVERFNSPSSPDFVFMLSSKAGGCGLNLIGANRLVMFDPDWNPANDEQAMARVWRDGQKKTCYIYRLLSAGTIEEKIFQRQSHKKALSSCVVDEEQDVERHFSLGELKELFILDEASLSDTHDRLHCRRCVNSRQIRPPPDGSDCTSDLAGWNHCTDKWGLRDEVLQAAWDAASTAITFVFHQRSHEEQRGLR
# N-glyco inh – increase of ERlucT glycosylation luciferase signal, primary screen, N-linked glycosylation inhibitor project, D54 ERlucT cells, luminescence, set 2 | D54 ERlucT glycosylation luciferase reporter, 24 h; percent of 100 nM tunicamycin response | reporter increase, % at 12.5 µM | hit rate 0.23% among 360,000;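 active means mean luciferase reporter signal, scaled so untreated is 0 and the glycosylation-blocking control 100, at or above a set limit in every replicate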;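 further: luciferase carries N-glycosylation sites so blocking glycosylation raises the light; 0% = median of neutral control wells and 100% = median of 100 nM tunicamycin wells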
# PvdQ inh – P. aeruginosa PvdQ acylase inhibitors, primary screen, biochemical, fluorescence, plate reader and imaging, single point. hit rate 0.063% among 340,000. purified PvdQ acylase. AID 488965, 2010. inhibition, % at 10 µM; in the data active means inhibition above about 30%, passing the limit was not always enough;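 further: 0% = vehicle neutral wells and 100% = reference inhibitor wells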
# F508del corr – F508del CFTR correction, initial screen, CFBE line, single point | CFBE cells, YFP halide quenching; stimulated with forskolin plus potentiator P3; % fluorescence drop versus neutral controls | activity (quench increase), % at 7.58 µM | hit rate 0.36% among 350,000 | AID 720511, 2013;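 active means mean added fluorescence quench of at least 8% versus neutral control, with both replicates also reaching 8%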;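 further: cells transiently co-express mutant CFTR-F508del with the halide-sensitive YFP; corrector assay measuring rescue of mutant channel to the surface after 24 h compound exposure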
# RAD52 inh – RAD52 DNA annealing inhibitors, primary screen, biochemical, FRET, single point, set 2. recombinant RAD52 DNA annealing, FRET fluorescence. inhibition, % at 18.7 µM. hit rate 0.46% among 360,000. AID 651710, 2012;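 active means every replicate showing at least 50% inhibition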
# * = called active by the depositor; . = not tested or not shown.
SMILES,dFosB act,RAD54 branch,N-glyco inh,PvdQ inh,F508del corr,RAD52 inh
Cc1noc(C)c1S(=O)(=O)N(C)C[C@@H]1OCCCC[C@H](C)Oc2ccc(NS(=O)(=O)c3ccc(Cl)cc3)cc2C(=O)N([C@@H](C)CO)C[C@H]1C,.,-10.3,.,.,1.3,-15.9
COc1ccc2nc(-c3cccc(N)c3)[nH]c2c1,-1.4,15.9,-7.4,-5.6,.,.
O=S(=O)(c1cccs1)N1CCc2ccccc21,29.1*,-0.2,-1.9,-6.2,.,.
CS(=O)(=O)c1ccc(Cl)c(NC(=O)Cc2ccsc2)c1,0.4,-5.7,2.6,-9.2,-3.2,-11.0
CCNC(=O)COC(=O)c1cc(=O)[nH]c2ccccc12,-0.6,-4.9,2.3,-9.6,.,.
COc1cccc(Sc2ccccc2/C=N/NC(N)=O)c1,7.3,.,18.4,-16.1,8.8*,5.4
Clc1ccc(SCc2csc(N3CCOCC3)n2)cc1,0.4,.,0.2,-8.8,-1.2,-8.5
C[C@@H]1CN([C@@H](C)CO)C(=O)c2cc(/C=C/c3ccccc3)cnc2O[C@@H]1CN(C)C(=O)C1CC1,.,.,.,.,2.2,.
C[C@@H]1CN([C@@H](C)CO)C(=O)c2cccc(NC(=O)c3ccncc3)c2O[C@@H]1CN(C)C(=O)NC1CCCCC1,.,0.8,.,.,0.9,11.6
C#CCSc1ncc(-c2ccccc2)cn1,-5.4,7.0,1.3,47.7*,2.2,13.4
Cc1cc(/C=N/NC(N)=S)c(O)c(/C=N/NC(N)=S)c1,-9.6,-38.7,1.2,-2.3,14.0*,-21.2
O=C(NCCCN1CCOCC1)c1cc(-c2ccccc2)on1,-1.6,5.1,29.5*,7.1,-1.4,6.9
CCOC(=O)c1c(C)n(C)c2cc(Br)c(OC)cc12,-4.1,.,-1.1,-14.6,2.0,-8.6
NS(=O)(=O)c1ccc(-n2ncc3c(=O)[nH]c(SCC(=O)Nc4nccs4)nc32)cc1,14.3,-8.1,0.7,1.8,8.1*,-16.2
CCN1C(=O)/C(=C/C=C2\N(CC)c3cc(S(=O)(=O)N(C)C)ccc3N2c2ccccc2)SC1=S,91.2*,.,-9.4,-1.0,5.8,-35.9
Cc1nc2c(sc(=S)n2Cc2ccco2)c(=O)n1CC(=O)Nc1ccccc1Cl,56.4*,-0.5,1.2,-3.5,1.1,-12.8
O=C(COc1ccc(/C=N/NC(=O)c2ccncc2)cc1)Nc1cccc([N+](=O)[O-])c1,1.7,-7.5,4.2,19.7,1.6,-1.5
COc1ccc(NC(=O)Nc2ccc3c(c2)C(=O)N([C@@H](C)CO)C[C@@H](C)[C@@H](CN(C)Cc2ccccc2)OCCCC[C@@H](C)O3)cc1,.,-0.1,.,.,0.3,53.3*
c1cc2c3c(cccc3c1)NC1(CCCC1)N2,62.7*,0.9,4.9,-10.6,-1.7,-5.1
Cc1cccc(N2CCN(C(=O)c3c(-c4ccccc4Cl)noc3C)CC2)c1C,-14.8,-3.4,12.2,-13.2,14.4*,-4.5
COc1ccc2c3c(n(C)c2c1)[C@H](CO)N(C(=O)Cc1ccccn1)CC31CN(C)C1,.,.,.,.,0.4,8.2
CC(C)NC(=O)N(C)C[C@@H]1Oc2cc(C#Cc3ccccn3)ccc2S(=O)(=O)N([C@@H](C)CO)C[C@@H]1C,.,3.3,.,.,1.9,10.8
COc1ccc(S(=O)(=O)N2CCN(CCOc3ccc(Br)cc3)CC2)cc1OC,-0.8,-5.1,-6.3,-12.2,-0.9,-2.4
Cc1cc(NCCN2CCOCC2)c2ccc3ccccc3c2n1,-4.2,.,38.4*,2.4,4.7,22.3
CC(=O)N(C)C[C@@H]1Oc2cc(C#CC3CCCC3)ccc2S(=O)(=O)N([C@@H](C)CO)C[C@H]1C,.,-6.9,.,.,2.2,1.8
SMILES,dFosB act,RAD54 branch,N-glyco inh,PvdQ inh,F508del corr,RAD52 inh
CCCN(C)C[C@@H]1Oc2ncc(C#Cc3ccccc3OC)cc2C(=O)N([C@H](C)CO)C[C@@H]1C,.,5.9,.,.,0.0,56.6*
Cc1ccc2c(CN3CCN(S(=O)(=O)c4ccc(Cl)cc4)CC3)cc(=O)oc2c1C,-9.5,8.3,-4.1,-17.5,18.8*,-15.3
Cc1noc(C)c1S(=O)(=O)Nc1ccc2c(c1)C(=O)N([C@@H](C)CO)C[C@H](C)[C@H](CN(C)S(=O)(=O)c1ccc(F)cc1)OCCCC[C@H](C)O2,.,-4.1,.,.,0.5,80.9*
C[C@H]1CN([C@@H](C)CO)C(=O)c2cc(NC(=O)Nc3cccc4ccccc34)ccc2O[C@H]1CN(C)S(=O)(=O)c1ccccc1,.,-17.3,.,.,-2.8,-26.8
O=C(N[C@@H]1CC[C@@H](CCNC(=O)C2CCC2)O[C@H]1CO)c1ccccn1,.,-7.3,.,.,1.5,3.5
Nc1c(C(=O)Nc2ccc(S(=O)(=O)N3CCCC3)cc2)sc2nc3ccc(OC(F)(F)F)cc3cc12,-8.7,-29.0,99.6*,-6.4,.,.
C[C@@H]1CN([C@H](C)CO)C(=O)c2cc(NC(=O)Nc3ccc(F)cc3)ccc2O[C@@H](C)CCCCO[C@H]1CN(C)Cc1ccccc1,.,2.9,.,.,-1.5,43.4
Cc1onc(-c2ccccc2)c1C(=O)Nc1ccc(S(=O)(=O)N2CCCCC2)cc1,-10.0,5.7,-8.9,-8.5,0.6,-20.5
Cc1ccc(-c2nn3c(C)nnc3c3ccccc23)cc1S(=O)(=O)NC(C)(C)CO,-11.9,.,39.1*,-15.5,-1.6,-12.1
COc1ccc(OC)c(S(=O)(=O)Nc2ccc(-c3ccc4nnc(C)n4n3)cc2)c1,0.5,.,18.5,-1.8,1.3,-9.0
CCN1C(=O)CC(c2ccccc2)N(C2CCCC2)c2nc(Nc3ccc(C(=O)NC4CCN(C)CC4)cc3OC)ncc21 (stereo unspecified),-15.5,44.4,59.8*,-12.8,.,.
COc1ccc(Nc2nc3cc(-c4sccc4C)sc3c(=O)n2C)cc1OC,.,11.0,21.1,.,9.6*,15.6
CCN1C(=O)CC(C(C)C)N(C2CCCC2)c2nc(Nc3ccc(C(=O)NC4CCN(C)CC4)cc3OC)ncc21 (stereo unspecified),12.3,12.5,17.7,-0.4,.,.
